# Measured values taken from article PMC7862700, “An all-to-all approach to the identification of sequence-specific readers for epigenetic DNA modifications on cytosine”.
# Tests used:
# Assay in all cases: DAPPL (digital affinity profiling via proximity ligation, sequencing); 10 mM Tris-HCl pH 7.5, 50 mM NaCl, 1 mM DTT, 4% glycerol, room temperature, 30 min; GST-TFs on glutathione beads, 16-mer random dsDNA library, 0.1% formaldehyde crosslink after washing; high values mean tight binding
# FEV = target: T1, FEV (Homo sapiens, UniProt Q99581 1-238); conditions: protein: recombinant; tags: N-terminal GST; dsDNA, one strand shown
# T1 sequence: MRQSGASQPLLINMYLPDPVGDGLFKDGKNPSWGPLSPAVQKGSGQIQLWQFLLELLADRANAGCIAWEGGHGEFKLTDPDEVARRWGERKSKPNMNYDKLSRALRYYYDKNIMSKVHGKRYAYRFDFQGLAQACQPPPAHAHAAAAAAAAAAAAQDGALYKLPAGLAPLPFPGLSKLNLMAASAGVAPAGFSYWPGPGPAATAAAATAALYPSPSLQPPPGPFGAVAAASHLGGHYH
# Outline: (§1)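 The binding signal reported is, for every hexamer, its read frequency for a factor over its read frequency for the tag-only sample. Reads came from pools of yeast-expressed, GST-fused human transcription factors on glutathione beads, barcoded with DNA and mixed with that sample, which were incubated with 200 nmole of a random double-stranded 16-mer DNA library in Tris/NaCl/DTT/glycerol buffer at room temperature for 30 min. After washing, the pools were crosslinked with 0.1% formaldehyde, proximity-ligated with BsaI/T4 ligase for 1 h at 37 °C, PCR-amplified and sequenced on an Illumina NextSeq500.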
# ETV5 = ETV5 (Homo sapiens, UniProt P41161 1-510); conditions: protein: recombinant; tags: N-terminal GST; dsDNA, one strand shown
# Outline: as §1
# HSF1 = HSF1 (Homo sapiens, UniProt Q00613 1-529); conditions: protein: recombinant; tags: N-terminal GST; chain copies: 3; dsDNA, one strand shown
# Outline: as §1
# SPIC = target: T2, SPIC (Homo sapiens, UniProt Q8N5J4 1-248); conditions: protein: recombinant; tags: N-terminal GST; dsDNA, one strand shown
# T2 sequence: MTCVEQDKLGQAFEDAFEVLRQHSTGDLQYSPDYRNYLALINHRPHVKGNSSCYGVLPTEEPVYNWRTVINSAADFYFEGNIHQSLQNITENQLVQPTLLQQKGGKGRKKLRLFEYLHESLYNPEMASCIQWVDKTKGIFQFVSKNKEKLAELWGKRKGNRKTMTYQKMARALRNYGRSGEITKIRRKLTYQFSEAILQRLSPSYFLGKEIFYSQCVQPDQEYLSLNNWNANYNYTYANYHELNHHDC
# Outline: as §1
# ELF4 = ELF4 (Homo sapiens, UniProt Q99607 1-663); conditions: protein: recombinant; tags: N-terminal GST; dsDNA, one strand shown
# Outline: as §1
# ELK4 = target: T3, ELK4 (Homo sapiens, UniProt P28324-2 1-405); conditions: protein: recombinant; tags: N-terminal GST; dsDNA, one strand shown
# T3 sequence: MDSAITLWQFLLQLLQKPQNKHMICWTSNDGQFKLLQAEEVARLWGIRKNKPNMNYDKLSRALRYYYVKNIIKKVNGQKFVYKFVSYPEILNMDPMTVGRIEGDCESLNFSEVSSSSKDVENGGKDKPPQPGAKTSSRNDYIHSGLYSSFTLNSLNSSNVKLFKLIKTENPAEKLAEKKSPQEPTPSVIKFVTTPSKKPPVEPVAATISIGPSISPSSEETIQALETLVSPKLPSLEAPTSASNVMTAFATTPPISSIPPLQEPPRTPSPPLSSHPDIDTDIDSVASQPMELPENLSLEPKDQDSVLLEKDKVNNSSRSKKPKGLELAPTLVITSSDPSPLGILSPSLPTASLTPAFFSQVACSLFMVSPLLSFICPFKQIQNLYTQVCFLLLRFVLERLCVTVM
# Outline: as §1
# ETV2 = target: T4, ETV2 (Homo sapiens, UniProt O00321 1-342); conditions: protein: recombinant; tags: N-terminal GST; dsDNA, one strand shown
# T4 sequence: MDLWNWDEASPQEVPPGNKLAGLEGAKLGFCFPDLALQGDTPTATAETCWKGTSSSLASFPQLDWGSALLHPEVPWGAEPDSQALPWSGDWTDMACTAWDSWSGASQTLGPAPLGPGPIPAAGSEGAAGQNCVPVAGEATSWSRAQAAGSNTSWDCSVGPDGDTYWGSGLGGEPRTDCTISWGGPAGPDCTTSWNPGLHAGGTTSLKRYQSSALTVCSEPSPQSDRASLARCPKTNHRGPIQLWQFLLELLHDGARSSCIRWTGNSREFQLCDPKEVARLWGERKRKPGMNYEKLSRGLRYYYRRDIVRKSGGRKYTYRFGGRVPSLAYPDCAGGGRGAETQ
# Outline: as §1
# ELF3 = target: T5, ELF3 (Homo sapiens, UniProt P78545 1-371); conditions: protein: recombinant; tags: N-terminal GST; dsDNA, one strand shown
# T5 sequence: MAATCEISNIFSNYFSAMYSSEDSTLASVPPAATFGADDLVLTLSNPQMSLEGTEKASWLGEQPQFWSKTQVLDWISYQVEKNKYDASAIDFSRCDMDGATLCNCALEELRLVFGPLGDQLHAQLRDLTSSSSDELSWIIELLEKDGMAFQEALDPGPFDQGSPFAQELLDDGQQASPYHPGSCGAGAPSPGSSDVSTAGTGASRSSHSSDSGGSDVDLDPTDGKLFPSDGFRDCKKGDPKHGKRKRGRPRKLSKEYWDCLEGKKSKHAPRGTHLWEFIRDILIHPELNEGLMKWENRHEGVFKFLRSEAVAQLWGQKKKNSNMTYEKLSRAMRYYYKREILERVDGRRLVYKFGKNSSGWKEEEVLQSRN
# Outline: as §1
# CRX = CRX (Homo sapiens, UniProt O43186 1-299); conditions: protein: recombinant; tags: N-terminal GST; dsDNA, one strand shown
# Outline: as §1
# ETV1 = ETV1 (Homo sapiens, UniProt P50549 1-477); conditions: protein: recombinant; tags: N-terminal GST; dsDNA, one strand shown
# Outline: as §1
# ERF = target: T6, ERF (Homo sapiens, UniProt P50548 1-548); conditions: protein: recombinant; tags: N-terminal GST; dsDNA, one strand shown
# T6 sequence: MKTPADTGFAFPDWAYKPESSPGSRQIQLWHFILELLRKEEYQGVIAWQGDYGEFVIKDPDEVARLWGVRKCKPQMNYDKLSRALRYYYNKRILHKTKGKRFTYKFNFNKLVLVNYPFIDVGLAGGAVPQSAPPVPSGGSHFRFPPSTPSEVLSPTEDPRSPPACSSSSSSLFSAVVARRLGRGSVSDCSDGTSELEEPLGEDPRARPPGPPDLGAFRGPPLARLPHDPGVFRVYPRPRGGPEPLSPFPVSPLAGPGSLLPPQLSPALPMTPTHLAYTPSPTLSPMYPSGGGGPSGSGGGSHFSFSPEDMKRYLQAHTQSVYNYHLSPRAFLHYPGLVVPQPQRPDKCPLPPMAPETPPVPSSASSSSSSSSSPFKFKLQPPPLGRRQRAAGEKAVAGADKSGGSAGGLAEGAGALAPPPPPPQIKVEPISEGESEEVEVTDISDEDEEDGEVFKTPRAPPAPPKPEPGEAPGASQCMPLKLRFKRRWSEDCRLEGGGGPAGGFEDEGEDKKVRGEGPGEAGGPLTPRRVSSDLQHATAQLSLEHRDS
# Outline: as §1
# ETV3L = target: T7, ETV3L (Homo sapiens, UniProt Q6ZN32 1-361); conditions: protein: recombinant; tags: N-terminal GST; dsDNA, one strand shown
# T7 sequence: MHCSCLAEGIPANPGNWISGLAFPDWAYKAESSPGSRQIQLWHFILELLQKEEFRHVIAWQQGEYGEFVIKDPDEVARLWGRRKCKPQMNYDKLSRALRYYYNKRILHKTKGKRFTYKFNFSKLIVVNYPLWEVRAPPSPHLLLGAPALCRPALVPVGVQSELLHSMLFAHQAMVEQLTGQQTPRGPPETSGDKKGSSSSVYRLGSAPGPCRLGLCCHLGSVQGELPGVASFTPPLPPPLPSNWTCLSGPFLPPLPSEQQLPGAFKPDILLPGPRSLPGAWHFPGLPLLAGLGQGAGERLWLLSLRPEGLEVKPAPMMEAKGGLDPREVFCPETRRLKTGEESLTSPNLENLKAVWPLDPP
# Outline: as §1
# ETS2 = target: T8, ETS2 (Homo sapiens, UniProt P15036 1-469); conditions: protein: recombinant; tags: N-terminal GST; dsDNA, one strand shown
# T8 sequence: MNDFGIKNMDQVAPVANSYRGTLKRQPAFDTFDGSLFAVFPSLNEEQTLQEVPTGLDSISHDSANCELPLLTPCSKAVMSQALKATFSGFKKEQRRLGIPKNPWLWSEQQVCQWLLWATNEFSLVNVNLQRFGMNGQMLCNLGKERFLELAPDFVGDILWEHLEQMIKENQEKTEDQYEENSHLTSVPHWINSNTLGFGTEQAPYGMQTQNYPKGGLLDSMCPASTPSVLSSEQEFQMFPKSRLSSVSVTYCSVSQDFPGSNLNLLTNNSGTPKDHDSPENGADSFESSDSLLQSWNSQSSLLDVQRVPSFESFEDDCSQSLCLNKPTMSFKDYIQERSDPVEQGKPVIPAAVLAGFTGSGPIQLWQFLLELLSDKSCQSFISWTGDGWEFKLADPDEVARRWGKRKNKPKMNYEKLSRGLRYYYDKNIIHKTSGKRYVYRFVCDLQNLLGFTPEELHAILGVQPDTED
# Outline: as §1
# SPDEF = target: T9, SPDEF (Homo sapiens, UniProt O95238 1-335); conditions: protein: recombinant; tags: N-terminal GST; dsDNA, one strand shown
# T9 sequence: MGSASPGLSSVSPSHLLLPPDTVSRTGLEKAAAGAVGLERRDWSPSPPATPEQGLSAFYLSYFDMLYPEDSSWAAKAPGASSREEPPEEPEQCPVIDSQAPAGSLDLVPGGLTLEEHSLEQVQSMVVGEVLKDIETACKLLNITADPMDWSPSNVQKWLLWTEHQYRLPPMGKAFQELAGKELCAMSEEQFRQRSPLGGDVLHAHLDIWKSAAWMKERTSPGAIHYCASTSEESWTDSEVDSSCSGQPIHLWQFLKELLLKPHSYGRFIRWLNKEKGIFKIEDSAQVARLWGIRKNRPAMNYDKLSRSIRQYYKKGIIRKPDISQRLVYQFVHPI
# Outline: as §1
# ETV7 = target: T10, ETV7 (Homo sapiens, UniProt Q9Y603 1-341); conditions: protein: recombinant; tags: N-terminal GST; dsDNA, one strand shown
# T10 sequence: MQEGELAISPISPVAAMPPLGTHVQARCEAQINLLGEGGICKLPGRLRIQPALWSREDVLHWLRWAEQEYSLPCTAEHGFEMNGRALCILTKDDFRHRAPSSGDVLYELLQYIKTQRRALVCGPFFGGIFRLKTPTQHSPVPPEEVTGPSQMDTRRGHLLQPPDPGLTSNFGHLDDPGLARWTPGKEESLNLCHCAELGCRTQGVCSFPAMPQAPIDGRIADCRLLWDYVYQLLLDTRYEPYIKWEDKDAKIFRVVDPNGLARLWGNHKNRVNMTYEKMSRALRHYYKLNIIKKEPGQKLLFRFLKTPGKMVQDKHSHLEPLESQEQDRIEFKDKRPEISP
# Outline: as §1
# ELF5 = target: T11, ELF5 (Homo sapiens, UniProt Q9UKW6-2 1-255); conditions: protein: recombinant; tags: N-terminal GST; dsDNA, one strand shown
# T11 sequence: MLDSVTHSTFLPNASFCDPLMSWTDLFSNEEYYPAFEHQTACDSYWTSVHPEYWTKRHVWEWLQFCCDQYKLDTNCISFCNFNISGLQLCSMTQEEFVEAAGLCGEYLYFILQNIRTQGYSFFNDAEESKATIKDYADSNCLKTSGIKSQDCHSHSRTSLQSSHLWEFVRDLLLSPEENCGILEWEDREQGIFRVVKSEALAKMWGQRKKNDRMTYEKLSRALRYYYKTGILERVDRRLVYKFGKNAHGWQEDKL
# Outline: as §1
# ETV3 = target: T12, ETV3 (Homo sapiens, UniProt P41162-2 1-143); conditions: protein: recombinant; tags: N-terminal GST; dsDNA, one strand shown
# T12 sequence: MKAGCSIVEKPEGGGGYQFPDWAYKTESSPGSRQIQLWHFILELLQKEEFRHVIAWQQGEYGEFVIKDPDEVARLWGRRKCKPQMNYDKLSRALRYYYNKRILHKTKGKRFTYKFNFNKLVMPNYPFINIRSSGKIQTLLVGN
# Outline: as §1
# ETV6 = ETV6 (Homo sapiens, UniProt P41212 1-452); conditions: protein: recombinant; tags: N-terminal GST; dsDNA, one strand shown
# Outline: as §1
# Sequence of ETV6 (P41212 whole entry): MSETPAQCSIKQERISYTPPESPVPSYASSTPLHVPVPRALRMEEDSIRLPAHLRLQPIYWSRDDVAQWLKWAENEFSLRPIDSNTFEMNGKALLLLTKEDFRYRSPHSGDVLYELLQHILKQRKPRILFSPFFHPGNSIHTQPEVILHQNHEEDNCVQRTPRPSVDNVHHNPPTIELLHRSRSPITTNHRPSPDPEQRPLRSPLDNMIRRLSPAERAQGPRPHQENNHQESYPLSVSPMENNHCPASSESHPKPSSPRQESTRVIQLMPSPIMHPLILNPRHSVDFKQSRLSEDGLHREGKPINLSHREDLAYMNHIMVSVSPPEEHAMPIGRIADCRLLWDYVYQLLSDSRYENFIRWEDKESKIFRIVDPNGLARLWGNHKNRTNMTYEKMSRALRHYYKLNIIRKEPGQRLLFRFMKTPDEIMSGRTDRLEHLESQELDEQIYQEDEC
# Sequence of ELF4 (Q99607 whole entry): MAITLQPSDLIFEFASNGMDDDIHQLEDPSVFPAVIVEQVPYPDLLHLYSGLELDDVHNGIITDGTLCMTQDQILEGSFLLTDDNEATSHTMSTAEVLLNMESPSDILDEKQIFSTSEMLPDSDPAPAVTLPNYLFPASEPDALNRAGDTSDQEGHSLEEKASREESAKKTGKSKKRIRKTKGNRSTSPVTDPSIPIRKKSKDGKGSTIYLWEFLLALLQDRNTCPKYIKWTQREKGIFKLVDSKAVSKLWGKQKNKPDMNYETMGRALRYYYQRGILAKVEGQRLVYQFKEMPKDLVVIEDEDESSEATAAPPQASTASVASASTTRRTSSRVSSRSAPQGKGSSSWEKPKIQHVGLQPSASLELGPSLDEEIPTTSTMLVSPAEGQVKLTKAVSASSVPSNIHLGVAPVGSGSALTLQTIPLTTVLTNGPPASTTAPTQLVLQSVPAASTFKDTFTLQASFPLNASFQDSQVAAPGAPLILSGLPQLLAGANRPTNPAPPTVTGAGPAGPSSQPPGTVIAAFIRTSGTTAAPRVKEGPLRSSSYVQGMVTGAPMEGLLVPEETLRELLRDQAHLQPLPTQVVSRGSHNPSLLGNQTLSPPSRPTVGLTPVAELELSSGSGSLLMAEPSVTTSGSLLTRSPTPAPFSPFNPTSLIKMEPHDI
# Sequence of CRX (O43186 whole entry): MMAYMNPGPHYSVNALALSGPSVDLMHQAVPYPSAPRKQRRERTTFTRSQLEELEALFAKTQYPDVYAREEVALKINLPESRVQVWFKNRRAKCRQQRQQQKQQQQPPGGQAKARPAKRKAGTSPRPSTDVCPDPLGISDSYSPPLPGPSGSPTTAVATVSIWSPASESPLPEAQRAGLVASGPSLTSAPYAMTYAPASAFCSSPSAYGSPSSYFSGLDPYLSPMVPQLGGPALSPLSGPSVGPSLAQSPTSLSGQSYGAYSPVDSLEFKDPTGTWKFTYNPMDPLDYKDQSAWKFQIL
# Sequence of ETV1 (P50549 whole entry): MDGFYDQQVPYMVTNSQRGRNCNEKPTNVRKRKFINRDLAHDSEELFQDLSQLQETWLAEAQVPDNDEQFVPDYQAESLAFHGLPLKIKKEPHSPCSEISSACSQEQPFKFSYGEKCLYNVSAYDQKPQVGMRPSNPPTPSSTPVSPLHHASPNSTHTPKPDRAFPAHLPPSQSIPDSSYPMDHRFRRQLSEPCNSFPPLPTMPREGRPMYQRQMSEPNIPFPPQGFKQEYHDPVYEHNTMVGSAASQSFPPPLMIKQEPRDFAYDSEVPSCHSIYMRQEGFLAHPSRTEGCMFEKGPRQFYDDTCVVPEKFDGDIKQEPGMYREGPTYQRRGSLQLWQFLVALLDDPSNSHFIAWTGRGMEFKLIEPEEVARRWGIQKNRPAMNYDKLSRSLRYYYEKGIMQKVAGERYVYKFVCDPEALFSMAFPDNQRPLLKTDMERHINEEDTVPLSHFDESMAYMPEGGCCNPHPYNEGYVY
# Sequence of ETV5 (P41161 whole entry): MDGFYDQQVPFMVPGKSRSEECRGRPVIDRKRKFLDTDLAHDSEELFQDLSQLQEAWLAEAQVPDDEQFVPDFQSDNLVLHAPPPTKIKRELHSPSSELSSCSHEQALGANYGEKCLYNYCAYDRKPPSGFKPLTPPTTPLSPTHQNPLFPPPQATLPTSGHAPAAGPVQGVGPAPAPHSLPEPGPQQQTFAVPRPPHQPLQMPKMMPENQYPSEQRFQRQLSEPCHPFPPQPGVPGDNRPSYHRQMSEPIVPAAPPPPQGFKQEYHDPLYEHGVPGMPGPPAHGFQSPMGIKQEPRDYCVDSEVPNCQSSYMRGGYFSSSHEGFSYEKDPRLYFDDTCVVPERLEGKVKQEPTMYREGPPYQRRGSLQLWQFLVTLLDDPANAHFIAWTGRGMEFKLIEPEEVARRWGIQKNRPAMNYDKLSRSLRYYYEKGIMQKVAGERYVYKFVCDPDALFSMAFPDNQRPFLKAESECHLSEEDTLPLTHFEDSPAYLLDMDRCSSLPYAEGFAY
# Sequence of HSF1 (Q00613 whole entry): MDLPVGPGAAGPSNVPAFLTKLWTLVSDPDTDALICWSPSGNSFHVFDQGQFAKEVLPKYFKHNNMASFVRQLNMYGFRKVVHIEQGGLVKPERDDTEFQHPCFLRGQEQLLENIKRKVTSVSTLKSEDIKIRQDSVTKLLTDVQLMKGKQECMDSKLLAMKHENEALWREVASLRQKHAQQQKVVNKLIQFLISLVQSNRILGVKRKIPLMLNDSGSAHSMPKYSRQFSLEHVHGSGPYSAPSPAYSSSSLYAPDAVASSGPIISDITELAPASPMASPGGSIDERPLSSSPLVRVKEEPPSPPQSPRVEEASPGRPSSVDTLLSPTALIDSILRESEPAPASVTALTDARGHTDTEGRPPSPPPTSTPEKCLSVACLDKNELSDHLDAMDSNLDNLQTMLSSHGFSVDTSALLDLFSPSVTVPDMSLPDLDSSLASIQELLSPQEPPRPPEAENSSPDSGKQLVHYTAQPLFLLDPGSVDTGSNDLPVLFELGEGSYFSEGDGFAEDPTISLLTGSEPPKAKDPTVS
sequence,measurement,setting,value
CGTTTC,binding signal,FEV,"1.98 fold enrichment (6-mer frequency, TF over GST control)"
same,binding signal,ETV5,"1.72 fold enrichment (6-mer frequency, TF over GST control)"
same,binding signal,HSF1,"1.24 fold enrichment (6-mer frequency, TF over GST control)"
same,binding signal,SPIC,"1.77 fold enrichment (6-mer frequency, TF over GST control)"
same,binding signal,ELF4,"1.8 fold enrichment (6-mer frequency, TF over GST control)"
same,binding signal,ELK4,"1.65 fold enrichment (6-mer frequency, TF over GST control)"
same,binding signal,ETV2,"1.41 fold enrichment (6-mer frequency, TF over GST control)"
same,binding signal,ELF3,"1.72 fold enrichment (6-mer frequency, TF over GST control)"
same,binding signal,CRX,"1.06 fold enrichment (6-mer frequency, TF over GST control)"
same,binding signal,ETV1,"1.61 fold enrichment (6-mer frequency, TF over GST control)"
same,binding signal,ERF,"1.74 fold enrichment (6-mer frequency, TF over GST control)"
same,binding signal,ETV3L,"1.64 fold enrichment (6-mer frequency, TF over GST control)"
same,binding signal,ETS2,"1.74 fold enrichment (6-mer frequency, TF over GST control)"
same,binding signal,SPDEF,"1.75 fold enrichment (6-mer frequency, TF over GST control)"
same,binding signal,ETV7,"1.98 fold enrichment (6-mer frequency, TF over GST control)"
same,binding signal,ELF5,"2.04 fold enrichment (6-mer frequency, TF over GST control)"
same,binding signal,ETV3,"1.83 fold enrichment (6-mer frequency, TF over GST control)"
same,binding signal,ETV6,"1.95 fold enrichment (6-mer frequency, TF over GST control)"
